Test results taken from PubChem BioAssay AID1159580 (chemical genetic matrix, 2015).
Hit rate of the full screen: of about 5,500 compounds, about 2,000 (36%) were called active. Not shown: some 18% with an inconclusive outcome. No stated cut-off is given here; in the data, active means normalized growth mostly below about 0.91 (no sharp cut-off); inconclusive means no clear call, values can overlap the other calls; inactive means mostly above about 0.92. This is one part of the list.

Experiment: chemical genetic growth profiling, strain panel (AID 1159580);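 further: tested at 20 µM; growth read once vehicle control cultures reached saturation at 30 °C; 1 = growth at the plate median or of vehicle wells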
Conditions: growth OD

Measured: normalized growth

CCOc1ccc(NC(C)=O)cc1
inactive: S. cerevisiae deletion strains, locus YJR075W, strain HOC1, stronger effect = lower value 1.02 | S. cerevisiae deletion strains, locus YKL009W, strain mrt4, stronger effect = lower value 0.978 | S. cerevisiae deletion strains, locus YKL068W, stronger effect = lower value 0.976 | S. cerevisiae deletion strains, locus YKL085W, strain MDH1 (second series), stronger effect = lower value 0.985 | S. cerevisiae deletion strains, locus YKL085W, strain MDH1, stronger effect = lower value 0.985 | S. cerevisiae deletion strains, locus YKL160W, strain elf1, stronger effect = lower value 1.02 | S. cerevisiae deletion strains, locus YKL190W, strain CNB1, stronger effect = lower value 0.994 | S. cerevisiae deletion strains, locus YKR001C, strain vps1, stronger effect = lower value 0.98 | S. cerevisiae deletion strains, locus YKR026C, strain gcn3, stronger effect = lower value 1.01 | S. cerevisiae deletion strains, locus YKR091W, strain srl3, stronger effect = lower value 1.01 | S. cerevisiae deletion strains, locus YLL001W, strain dnm1, stronger effect = lower value 1.01 | S. cerevisiae deletion strains, locus YLL026W, stronger effect = lower value 1.01 | S. cerevisiae deletion strains, locus YLL041C, strain sdh2, stronger effect = lower value 1.02 | S. cerevisiae deletion strains, locus YLR027C, strain aat2, stronger effect = lower value 1.01 | S. cerevisiae deletion strains, locus YLR039C, strain RIC1, stronger effect = lower value 1.01 | S. cerevisiae deletion strains, locus YLR058C, strain SHM2, stronger effect = lower value 0.994 | S. cerevisiae deletion strains, locus YLR102C, strain apc9, stronger effect = lower value 0.976 | S. cerevisiae deletion strains, locus YLR113W, strain HOG1, stronger effect = lower value 0.997 | S. cerevisiae deletion strains, locus YLR221C, strain rsa3, stronger effect = lower value 0.999 | S. cerevisiae deletion strains, locus YLR258W, strain gsy2, stronger effect = lower value 1.02 | S. cerevisiae deletion strains, locus YLR262C, strain YPT6 (second series), stronger effect = lower value 1.03 | S. cerevisiae deletion strains, locus YLR262C, strain YPT6, stronger effect = lower value 0.999 | S. cerevisiae deletion strains, locus YLR268W, strain sec22, stronger effect = lower value 1.01 | S. cerevisiae deletion strains, locus YLR320W, strain mms22, stronger effect = lower value 1 | S. cerevisiae deletion strains, locus YLR330W, strain CHS5, stronger effect = lower value 0.993 | S. cerevisiae deletion strains, locus YLR342W, strain FKS1 (second series), stronger effect = lower value 0.957 | S. cerevisiae deletion strains, locus YLR342W, strain FKS1, stronger effect = lower value 1.03 | S. cerevisiae deletion strains, locus YLR357W, strain rsc2, stronger effect = lower value 1.01 | S. cerevisiae deletion strains, locus YLR370C, strain arc18, stronger effect = lower value 1.01 | S. cerevisiae deletion strains, locus YLR371W, strain rom2, stronger effect = lower value 0.962 | S. cerevisiae deletion strains, locus YLR384C, strain iki3, stronger effect = lower value 1.02 | S. cerevisiae deletion strains, locus YLR418C, strain cdc73, stronger effect = lower value 1 | S. cerevisiae deletion strains, locus YML016C, strain PPZ1, stronger effect = lower value 0.996 | S. cerevisiae deletion strains, locus YML032C, strain rad52, stronger effect = lower value 0.994 | S. cerevisiae deletion strains, locus YML120C, strain ndi1, stronger effect = lower value 1.02 | S. cerevisiae deletion strains, locus YML124C, strain tub3, stronger effect = lower value 0.99 | S. cerevisiae deletion strains, locus YMR058W, strain fet3, stronger effect = lower value 1.01 | S. cerevisiae deletion strains, locus YMR078C, strain ctf18, stronger effect = lower value 0.991 | S. cerevisiae deletion strains, locus YMR125W, strain sto1, stronger effect = lower value 1.02 | S. cerevisiae deletion strains, locus YMR129W, stronger effect = lower value 1.01 | S. cerevisiae deletion strains, locus YMR205C, strain PFK2, stronger effect = lower value 1.03 | S. cerevisiae deletion strains, locus YMR223W, strain ubp8, stronger effect = lower value 0.988 | S. cerevisiae deletion strains, locus YMR231W, strain pep5, stronger effect = lower value 1.01 | S. cerevisiae deletion strains, locus YMR263W, strain SAP30, stronger effect = lower value 1.01 | S. cerevisiae deletion strains, locus YMR307W, strain GAS1, stronger effect = lower value 0.978 | S. cerevisiae deletion strains, locus YNL067W, strain RPL9B, stronger effect = lower value 1.03 | S. cerevisiae deletion strains, locus YNL071W, strain lat1, stronger effect = lower value 1.01 | S. cerevisiae deletion strains, locus YNL128W, strain TEP1, stronger effect = lower value 1.02 | S. cerevisiae deletion strains, locus YNL153C, strain GIM3, stronger effect = lower value 1.01 | S. cerevisiae deletion strains, locus YNL183C, strain NPR1, stronger effect = lower value 0.995 | S. cerevisiae deletion strains, locus YNL209W, strain ssb2, stronger effect = lower value 1.02 | S. cerevisiae deletion strains, locus YNL233W, strain BNI4, stronger effect = lower value 1.01 | S. cerevisiae deletion strains, locus YNL248C, strain rpa49, stronger effect = lower value 1.02 | S. cerevisiae deletion strains, locus YNL250W, strain rad50, stronger effect = lower value 0.991 | S. cerevisiae deletion strains, locus YNL271C, strain bni1, stronger effect = lower value 0.972 | S. cerevisiae deletion strains, locus YNL298W, strain CLA4, stronger effect = lower value 0.989 | S. cerevisiae deletion strains, locus YNL307C, strain MCK1, stronger effect = lower value 0.991 | S. cerevisiae deletion strains, locus YNL322C, strain KRE1 (second series), stronger effect = lower value 1.01 | S. cerevisiae deletion strains, locus YNL322C, strain KRE1, stronger effect = lower value 1 | S. cerevisiae deletion strains, locus YNR049C, strain mso1, stronger effect = lower value 1.02 | S. cerevisiae deletion strains, locus YNR052C, strain pop2, stronger effect = lower value 0.987 | S. cerevisiae deletion strains, locus YOL006C, strain TOP1, stronger effect = lower value 1.15 | S. cerevisiae deletion strains, locus YOL012C, strain htz1 1.55 | S. cerevisiae deletion strains, locus YOL147C, strain pex11, stronger effect = lower value 0.993 | S. cerevisiae deletion strains, locus YOR001W, strain rrp6, stronger effect = lower value 1.02 | S. cerevisiae deletion strains, locus YOR061W, strain CKA2, stronger effect = lower value 0.996 | S. cerevisiae deletion strains, locus YOR069W, strain VPS5, stronger effect = lower value 1.07 | S. cerevisiae deletion strains, locus YOR070C, strain gyp1, stronger effect = lower value 1.02 | S. cerevisiae deletion strains, locus YOR080W, strain dia2, stronger effect = lower value 1.02 | S. cerevisiae deletion strains, locus YOR083W, strain WHI5, stronger effect = lower value 1.02 | S. cerevisiae deletion strains, locus YOR106W, strain vam3, stronger effect = lower value 1.01 | S. cerevisiae deletion strains, locus YOR136W, strain idh2, stronger effect = lower value 0.996 | S. cerevisiae deletion strains, locus YOR144C, strain elg1, stronger effect = lower value 0.997 | S. cerevisiae deletion strains, locus YOR184W, strain ser1, stronger effect = lower value 0.973 | S. cerevisiae deletion strains, locus YOR231W, strain MKK1, stronger effect = lower value 0.978 | S. cerevisiae deletion strains, locus YOR265W, strain rbl2, stronger effect = lower value 1.01 | S. cerevisiae deletion strains, locus YOR270C, strain vph1, stronger effect = lower value 1.02 | S. cerevisiae deletion strains, locus YOR290C, strain snf2, stronger effect = lower value 1.01 | S. cerevisiae deletion strains, locus YOR316C, strain cot1, stronger effect = lower value 0.983 | S. cerevisiae deletion strains, locus YPL051W, strain arl3, stronger effect = lower value 1 | S. cerevisiae deletion strains, locus YPL055C, strain LGE1, stronger effect = lower value 1.05 | S. cerevisiae deletion strains, locus YPL078C, strain atp4, stronger effect = lower value 1.01 | S. cerevisiae deletion strains, locus YPL106C, strain sse1, stronger effect = lower value 1.02 | S. cerevisiae deletion strains, locus YPL240C, strain hsp82, stronger effect = lower value 1.02 | S. cerevisiae deletion strains, locus YPL241C, strain CIN2, stronger effect = lower value 1.04 | S. cerevisiae deletion strains, locus YPL256C, strain CLN2, stronger effect = lower value 1.01 | S. cerevisiae deletion strains, locus YPR119W, strain clb2, stronger effect = lower value 0.989 | S. cerevisiae deletion strains, locus YPR141C, strain kar3, stronger effect = lower value 0.993 | S. cerevisiae deletion strains, locus YPR163C, strain tif3, stronger effect = lower value 0.995 | S. cerevisiae deletion strains, locus YPR167C, strain met16, stronger effect = lower value 0.978 | S. cerevisiae deletion strains, strain wtn01, stronger effect = lower value 0.989 | S. cerevisiae strains, strain wild type, stronger effect = lower value 0.992
